# Measured values from publication PMC8384837, “Expanding the binding specificity for RNA recognition by a PUF domain”.
# Target: PUM1 PUF domain R4-HRG (Homo sapiens, UniProt Q14671 828-1176, N971H;H972R;Q975G)
# Experiment: yeast three-hybrid, YBZ-1, SC-Leu-His + 0.5 mM 3-AT, 4 days
# Details: tags: N-Gal4 AD-HA kept; label: inside an RPR1-promoter hybrid RNA with tandem MS2 sites; ssRNA
# How it was run: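 Pumilio-1 PUF domain libraries, randomized (NNK) at the three base-contacting residues of each repeat, were co-expressed with matching RNA elements from a centromeric plasmid in strain YBZ-1 (LexA–MS2 coat fusion, HIS3 reporter). Transformants were plated on SC-Leu (input) and SC-Leu-His + 0.5 mM 3-AT (selection) for four days, and repeat regions were PCR-amplified and Illumina-sequenced. The interaction score is the log2 change in variant frequency from input to selection, with pseudocount 1 where absent.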
row,Sequence,binding signal
1,GGCUAGAACUAGUGGAUCCCCCGGCGCCCGGCGGCUCGAGCCCGGGUAAGUGUAUAUAGUCUGCAUGCCGCCGGGCGCCAUGCCUGCAGGUCGACUCUAGAAAACAUG,2.71 log2 enrichment (interaction score)
2,GGCUAGAACUAGUGGAUCCCCCGGCGCCCGGCGGCUCGAGCCCGGGUAAGUGUAAAUAGUCUGCAUGCCGCCGGGCGCCAUGCCUGCAGGUCGACUCUAGAAAACAUG,3.06 log2 enrichment (interaction score)
3,GGCUAGAACUAGUGGAUCCCCCGGCGCCCGGCGGCUCGAGCCCGGGUAAGUGUACAUAGUCUGCAUGCCGCCGGGCGCCAUGCCUGCAGGUCGACUCUAGAAAACAUG,2.09 log2 enrichment (interaction score)
